Data as given in ChEMBL document CHEMBL1157539, “Thousands of chemical starting points for antimalarial lead identification” (Nature, 2010).

tested on: Plasmodium falciparum; assay: GSK_TCMDC: Inhibition of Plasmodium falciparum 3D7 in whole red blood cells, using parasite LDH activity as an index of growth. Test compounds present at 2uM; format: functional

Question: With `O=C(O)C(F)(F)F.c1ccc(CCNCc2cccc(-c3ccc(CNc4ccc5ncccc5c4)cc3)c2)cc1` as the compound, how does the Inhibition read?
Answer: 93%

Question: For `CCN(CC)CCCNc1cc[n+]([O-])c2cc3ccccc3cc12`, which Inhibition is on record?
Answer: 100%

Question: With `COc1cccc2c1CCN(CCN1CCC(CNC(=O)c3ccc(-c4ccc(C#N)cc4)cc3)CC1)C2` as the compound, how does the Inhibition read?
Answer: 99%

Question: With `CCOc1cc(C(=O)NCc2cccc(C(F)(F)F)c2)ccc1-c1nc2cc(Cl)ccc2[nH]1` as the compound, how does the Inhibition read?
Answer: 88%

Question: How did the Inhibition turn out when `COc1ccc2ncc(F)c(NC(=O)C3CCC(NCc4cc5c(F)cccc5[nH]4)CC3)c2n1.Cl` (stereo not given) was run?
Answer: 91%

Question: With `CN(C)CCCc1cc(NC(=O)Nc2cccc(Cl)c2Cl)ccc1I.Cl` as the compound, how does the Inhibition read?
Answer: 100%

Question: How did the Inhibition turn out when `COc1ccc(Nc2nccc(-c3ccc4c(-c5ccsc5)cnc(N)c4c3)n2)cc1` was run?
Answer: 100%

Question: For `CS(=O)(=O)CCNCc1ccc(-c2ccc3ncnc(Nc4ccc(OCc5ccccc5)c(Cl)c4)c3c2)o1.Cl` [GW574783B], which Inhibition is on record?
Answer: 100%

Question: With `Cc1cccc2nc(-c3cccc(-c4ccc(C(=O)NCCc5ccc(O)c(=O)[nH]5)cc4)c3)[nH]c12` as the compound, how does the Inhibition read?
Answer: 85%

Question: Which Inhibition does the source give for `COc1ccc(Cl)c(CC2c3cc(O)c(Cl)cc3CCN2C)c1.Cl` (stereo not given) here?
Answer: 98%

Question: Which Inhibition does the source give for `Cc1sc(C)c(C(F)(F)F)c1CNCCCNc1cc(=O)c2ccccc2[nH]1.Cl` here?
Answer: 96%

Question: `CC1(C)NC(N)=NC(=N)N1OCc1nc(N)nc(Nc2ccccc2)n1` was tested. Which Inhibition did it give?
Answer: 98%

Question: How did the Inhibition turn out when `N#CCOc1c(C2CCN(CCCCNC(=O)c3ccc(-c4ccc(C(F)(F)F)cc4)cc3)CC2)ccc2c1CCCC2` was run?
Answer: 97%

Question: How did the Inhibition turn out when `Nc1c(Cl)cc(C(O)CNCCCCCOCCCc2ccc3ncccc3c2)cc1Cl.O=C(O)/C=C/C(=O)O` (stereo not given) was run?
Answer: 96%

Question: With `Cl.O=S(=O)(Nc1ccc2nccc(N3CCNCC3)c2c1)c1ccc(-c2ccccc2)cc1` as the compound, how does the Inhibition read?
Answer: 100%

Question: `Cc1c(C)c2c(c(C)c1O)CC[C@](C)(C(=O)N1CCC(CCN3CCC(c4c[nH]c5ccccc45)CC3)CC1)O2` was tested. Which Inhibition did it give?
Answer: 99%

Question: With `CCCCCN1CCCN(Cc2cccc(NC(=O)c3ccc4ccccc4c3)c2)CC1.O=C(O)C(F)(F)F` as the compound, how does the Inhibition read?
Answer: 86%

Question: Which Inhibition does the source give for `CC(C)(C)c1cc(C(=O)Nc2cccnc2)cc(C(=O)Nc2cccnc2)c1` here?
Answer: 95%

Question: Which Inhibition does the source give for `Br.Cc1ccnc(Nc2nc(-c3ccccn3)cs2)c1` here?
Answer: 100%

Question: For `Cc1ccccc1C1CCN(C2CCC(NC(=O)/C=C/c3ccc(Cl)cc3)CC2)CC1` (stereo not given), which Inhibition is on record?
Answer: 99%

Question: `COc1ccc2c(c1)Nc1ccc(Cl)cc1C2N.O=S(=O)(O)O` (stereo not given) was tested. Which Inhibition did it give?
Answer: 100%

Question: `Brc1ccsc1-c1nc(NCCC(c2ccccc2)c2ccccc2)no1` was tested. Which Inhibition did it give?
Answer: 94%

Question: `O=C(O)C(F)(F)F.O=C1OC2(CN1CC1CCN(Cc3ccc(-n4ccnc4)cc3)C1)c1ccccc1-c1ccccc12` (stereo not given) was tested. Which Inhibition did it give?
Answer: 96%

Question: For `O=C(Nc1ccc(S(=O)(=O)N2CCCCCC2)cc1)c1cc(-c2ccccc2O)n[nH]1`, which Inhibition is on record?
Answer: 100%

Question: How did the Inhibition turn out when `Cc1c(F)cc(C(=O)NC2CC2)cc1-c1ccc2c(cnn2S(=O)(=O)c2ccc(Cl)s2)c1` was run?
Answer: 81%

Question: With `CC[C@H](C)CNC(=O)c1cccc(-c2ccc(CN3CCC(N4CCCC4)CC3)cc2)n1.O=C(O)C(F)(F)F` as the compound, how does the Inhibition read?
Answer: 100%

Question: With `CNC(=N)c1ccc(NC(=O)c2ccc(C(=O)Nc3ccc(C(=N)NC)cc3)cc2)cc1.Cl` as the compound, how does the Inhibition read?
Answer: 96%

Question: For `COc1cc(C(C)C)nc2ccc(NC(=O)c3ccc(C(=O)Nc4ccc5nc(C(C)C)cc(OC)c5c4)cc3)cc12`, which Inhibition is on record?
Answer: 95%

Question: How did the Inhibition turn out when `CCCc1cc(C)ccc1OCCCON1C(NC(=O)OCC)=NC(NC(=O)OCC)=NC1(C)C` was run?
Answer: 95%

Question: Which Inhibition does the source give for `O=C(Nc1ccc(OC2CCN(Cc3ccsc3)C2)c(Cl)c1)c1cccs1.O=C(O)C(F)(F)F` (stereo not given) here?
Answer: 91%

Question: For `COc1cccc(NC(=O)NC2CCN(c3ccnc(Nc4ccc(F)cc4)n3)C2)c1` (stereo not given), which Inhibition is on record?
Answer: 100%

Question: How did the Inhibition turn out when `COc1ccc(CC2(c3ccc(F)cc3)N=C(N)N(CCCc3ccc4c(c3)OCO4)C2=O)cc1.O=C(O)C(F)(F)F` (stereo not given) was run?
Answer: 98%

Question: `CCC(C)c1ccc(-n2c(Nc3ccccc3)nc3cc(S(N)(=O)=O)ccc32)cc1` (stereo not given) was tested. Which Inhibition did it give?
Answer: 88%

Question: For `O=C(NC1CCC(N2CCN(c3cccc(C(F)(F)F)c3)CC2)CC1)c1cc2ccccc2[nH]1` (stereo not given), which Inhibition is on record?
Answer: 99%

Question: With `c1ccc(Oc2ccc(Nc3ccnc4cc(-c5cccc(CNCCN6CCOCC6)c5)ccc34)cc2)cc1` as the compound, how does the Inhibition read?
Answer: 100%

Question: For `COc1ccc(-c2cccc(NC(=O)c3cccc(C#N)c3)c2)cc1CN(C)CCO.O=C(O)C(F)(F)F`, which Inhibition is on record?
Answer: 96%

Question: Which Inhibition does the source give for `O=C(c1ccc(O)c(-c2cc(Cl)cc(Cl)c2)c1)N(CCO)CCO` here?
Answer: 94%

Question: Which Inhibition does the source give for `Cl.Clc1ccc(C2CCN(CCCOc3ccc4c(c3)CCNCC4)CC2)cc1` here?
Answer: 98%

Question: How did the Inhibition turn out when `COc1ccc(N2CCN(c3nc(N)c4cc(OC)c(OC)cc4n3)CC2C)cc1.Cl` (stereo not given) was run?
Answer: 95%

Question: `CCCNCc1ccc(-c2ccc(CN(Cc3ccc4c(c3)OCO4)C(=O)[C@H]3CCCO3)cc2)nc1.O=C(O)C(F)(F)F` was tested. Which Inhibition did it give?
Answer: 90%

tested on: Plasmodium falciparum; assay: GSK_TCMDC: Inhibition of Plasmodium falciparum Dd2 in whole red blood cells, using parasite LDH activity as an index of growth. Test compounds present at 2uM; format: functional

Question: Which Inhibition does the source give for `O=C(O)C(F)(F)F.c1ccc(CCNCc2cccc(-c3ccc(CNc4ccc5ncccc5c4)cc3)c2)cc1` here?
Answer: 27%

Question: For `CCN(CC)CCCNc1cc[n+]([O-])c2cc3ccccc3cc12`, which Inhibition is on record?
Answer: 3%

Question: Which Inhibition does the source give for `COc1cccc2c1CCN(CCN1CCC(CNC(=O)c3ccc(-c4ccc(C#N)cc4)cc3)CC1)C2` here?
Answer: 98%

Question: With `CCOc1cc(C(=O)NCc2cccc(C(F)(F)F)c2)ccc1-c1nc2cc(Cl)ccc2[nH]1` as the compound, how does the Inhibition read?
Answer: 31%

Question: For `COc1ccc2ncc(F)c(NC(=O)C3CCC(NCc4cc5c(F)cccc5[nH]4)CC3)c2n1.Cl` (stereo not given), which Inhibition is on record?
Answer: 29%

Question: `CN(C)CCCc1cc(NC(=O)Nc2cccc(Cl)c2Cl)ccc1I.Cl` was tested. Which Inhibition did it give?
Answer: 45%

Question: Which Inhibition does the source give for `COc1ccc(Nc2nccc(-c3ccc4c(-c5ccsc5)cnc(N)c4c3)n2)cc1` here?
Answer: 98%

Question: Which Inhibition does the source give for `CS(=O)(=O)CCNCc1ccc(-c2ccc3ncnc(Nc4ccc(OCc5ccccc5)c(Cl)c4)c3c2)o1.Cl` [GW574783B] here?
Answer: 76%

Question: For `Cc1cccc2nc(-c3cccc(-c4ccc(C(=O)NCCc5ccc(O)c(=O)[nH]5)cc4)c3)[nH]c12`, which Inhibition is on record?
Answer: 30%

Question: How did the Inhibition turn out when `COc1ccc(Cl)c(CC2c3cc(O)c(Cl)cc3CCN2C)c1.Cl` (stereo not given) was run?
Answer: 72%

Question: How did the Inhibition turn out when `Cc1sc(C)c(C(F)(F)F)c1CNCCCNc1cc(=O)c2ccccc2[nH]1.Cl` was run?
Answer: 43%

Question: With `CC1(C)NC(N)=NC(=N)N1OCc1nc(N)nc(Nc2ccccc2)n1` as the compound, how does the Inhibition read?
Answer: 0%

Question: `N#CCOc1c(C2CCN(CCCCNC(=O)c3ccc(-c4ccc(C(F)(F)F)cc4)cc3)CC2)ccc2c1CCCC2` was tested. Which Inhibition did it give?
Answer: 48%

Question: Which Inhibition does the source give for `Nc1c(Cl)cc(C(O)CNCCCCCOCCCc2ccc3ncccc3c2)cc1Cl.O=C(O)/C=C/C(=O)O` (stereo not given) here?
Answer: 77%

Question: How did the Inhibition turn out when `Cl.O=S(=O)(Nc1ccc2nccc(N3CCNCC3)c2c1)c1ccc(-c2ccccc2)cc1` was run?
Answer: 0%

Question: With `Cc1c(C)c2c(c(C)c1O)CC[C@](C)(C(=O)N1CCC(CCN3CCC(c4c[nH]c5ccccc45)CC3)CC1)O2` as the compound, how does the Inhibition read?
Answer: 74%

Question: With `CCCCCN1CCCN(Cc2cccc(NC(=O)c3ccc4ccccc4c3)c2)CC1.O=C(O)C(F)(F)F` as the compound, how does the Inhibition read?
Answer: 16%

Question: How did the Inhibition turn out when `CC(C)(C)c1cc(C(=O)Nc2cccnc2)cc(C(=O)Nc2cccnc2)c1` was run?
Answer: 35%

Question: How did the Inhibition turn out when `Br.Cc1ccnc(Nc2nc(-c3ccccn3)cs2)c1` was run?
Answer: 87%

Question: How did the Inhibition turn out when `Cc1ccccc1C1CCN(C2CCC(NC(=O)/C=C/c3ccc(Cl)cc3)CC2)CC1` (stereo not given) was run?
Answer: 25%

Question: `COc1ccc2c(c1)Nc1ccc(Cl)cc1C2N.O=S(=O)(O)O` (stereo not given) was tested. Which Inhibition did it give?
Answer: 99%

Question: How did the Inhibition turn out when `Brc1ccsc1-c1nc(NCCC(c2ccccc2)c2ccccc2)no1` was run?
Answer: 81%

Question: Which Inhibition does the source give for `O=C(O)C(F)(F)F.O=C1OC2(CN1CC1CCN(Cc3ccc(-n4ccnc4)cc3)C1)c1ccccc1-c1ccccc12` (stereo not given) here?
Answer: 0%

Question: Which Inhibition does the source give for `O=C(Nc1ccc(S(=O)(=O)N2CCCCCC2)cc1)c1cc(-c2ccccc2O)n[nH]1` here?
Answer: 76%

Question: Which Inhibition does the source give for `Cc1c(F)cc(C(=O)NC2CC2)cc1-c1ccc2c(cnn2S(=O)(=O)c2ccc(Cl)s2)c1` here?
Answer: 50%

Question: For `CC[C@H](C)CNC(=O)c1cccc(-c2ccc(CN3CCC(N4CCCC4)CC3)cc2)n1.O=C(O)C(F)(F)F`, which Inhibition is on record?
Answer: 82%

Question: For `CNC(=N)c1ccc(NC(=O)c2ccc(C(=O)Nc3ccc(C(=N)NC)cc3)cc2)cc1.Cl`, which Inhibition is on record?
Answer: 91%

Question: How did the Inhibition turn out when `COc1cc(C(C)C)nc2ccc(NC(=O)c3ccc(C(=O)Nc4ccc5nc(C(C)C)cc(OC)c5c4)cc3)cc12` was run?
Answer: 72%

Question: How did the Inhibition turn out when `CCCc1cc(C)ccc1OCCCON1C(NC(=O)OCC)=NC(NC(=O)OCC)=NC1(C)C` was run?
Answer: 97%

Question: How did the Inhibition turn out when `O=C(Nc1ccc(OC2CCN(Cc3ccsc3)C2)c(Cl)c1)c1cccs1.O=C(O)C(F)(F)F` (stereo not given) was run?
Answer: 87%

Question: `COc1cccc(NC(=O)NC2CCN(c3ccnc(Nc4ccc(F)cc4)n3)C2)c1` (stereo not given) was tested. Which Inhibition did it give?
Answer: 71%

Question: How did the Inhibition turn out when `COc1ccc(CC2(c3ccc(F)cc3)N=C(N)N(CCCc3ccc4c(c3)OCO4)C2=O)cc1.O=C(O)C(F)(F)F` (stereo not given) was run?
Answer: 97%

Question: How did the Inhibition turn out when `CCC(C)c1ccc(-n2c(Nc3ccccc3)nc3cc(S(N)(=O)=O)ccc32)cc1` (stereo not given) was run?
Answer: 28%

Question: How did the Inhibition turn out when `O=C(NC1CCC(N2CCN(c3cccc(C(F)(F)F)c3)CC2)CC1)c1cc2ccccc2[nH]1` (stereo not given) was run?
Answer: 22%

Question: `c1ccc(Oc2ccc(Nc3ccnc4cc(-c5cccc(CNCCN6CCOCC6)c5)ccc34)cc2)cc1` was tested. Which Inhibition did it give?
Answer: 98%

Question: For `COc1ccc(-c2cccc(NC(=O)c3cccc(C#N)c3)c2)cc1CN(C)CCO.O=C(O)C(F)(F)F`, which Inhibition is on record?
Answer: 30%

Question: For `O=C(c1ccc(O)c(-c2cc(Cl)cc(Cl)c2)c1)N(CCO)CCO`, which Inhibition is on record?
Answer: 62%

Question: Which Inhibition does the source give for `Cl.Clc1ccc(C2CCN(CCCOc3ccc4c(c3)CCNCC4)CC2)cc1` here?
Answer: 28%

Question: For `COc1ccc(N2CCN(c3nc(N)c4cc(OC)c(OC)cc4n3)CC2C)cc1.Cl` (stereo not given), which Inhibition is on record?
Answer: 0%

Question: Which Inhibition does the source give for `CCCNCc1ccc(-c2ccc(CN(Cc3ccc4c(c3)OCO4)C(=O)[C@H]3CCCO3)cc2)nc1.O=C(O)C(F)(F)F` here?
Answer: 39%
